The results in this text go back to the OligoGym collection.
Note: reference of the scale not given here.

For the first experiment, the target named is AMICA1. In words: pooled miR-30 sensor sort-seq; sequence = guide strand. Conditions: shRNA.
On to AATAGTATAGCACATATTCGTC, for which the sensor-assay potency score (higher = more potent) is -1.02.
Same read-out and setting: with TATCAGAACAGGGAGCAGCAGG the figure was -0.745; with TATAGCACATATTCGTCCTTGG, -0.0697; with TTGCACATCTTGGAGCAGGAGA, -0.908.
Same read-out and setting: with TATACATTTGTCTTCTGTGCTC the figure was -0.0847.
TTTTCAAGTGAGTTGTTCCGAT yielded a sensor-assay potency score (higher = more potent) of -0.169.
For TTTGTCTTCTGTGCTCTGGAAA, the sensor-assay potency score (higher = more potent) is -0.894.
On the same count and under the same terms, with TCTATCTTGAATATACATTTGT the figure was -0.466; with TGAATATACATTTGTCTTCTGT, -0.514.
Still for that read-out and setting: with TCTGGATTAGTCTTCTTCGTGT the figure was -0.36; with TTCTTGAACACCAGGTTCCCTA, -1.01; with TATCTCTGGATTAGTCTTCTTC, -0.382.

The target in the next experiment is AMOTL1. Described as above. Conditions: shRNA.
TAATCATAGCATCTTTCTCTAT came in with a sensor-assay potency score (higher = more potent) of -1.
The sequence TTTCTCAACATATGCTTGCTTC gave a sensor-assay potency score (higher = more potent) of -0.629.
On the same count and under the same terms, with TAGCAGTCTCTAGTCGATCTCG the figure was -0.33; with TTTTTCAAACTTGTGGAGCTTG, 0.0773.
Turning to TTAACTTTGTTTGCAAACCTAC, the sensor-assay potency score (higher = more potent) was determined as 0.352.
The same measure, in the same setting: with TTCTTTTTCAAACTTGTGGAGC the figure was -0.646.
Consider TTTGTCTTCATGCCCTTCGTAT, for which the sensor-assay potency score (higher = more potent) was -0.754.
In the case of TTCTTGAGTGAGGTTTTCCGTG, the sensor-assay potency score (higher = more potent) was -0.593.
Same read-out and setting: with TTGCAGTCCGCACTGCTGCTAA the figure was -0.698.
